In all, about 5,600 compounds went through this assay and about 3,100 (55%) were called active. Not shown: some 3% with an inconclusive outcome. So high a share suggests a set chosen from earlier hits. Not all results are given here. A number with no mark means an inactive call.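 How the source made its calls: active means mean loss of cell viability signal at or above a set limit, and enough replicates individually reaching it; inconclusive means meets only the mean limit or only the replicate share; inactive means meets neither condition.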
Assay: NIH/3T3 fibroblast cytotoxicity, confirmation, cytotoxicity control, cell-based, cherry-pick, single point, set 2 (AID 651744);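 further: 0% = median of neutral control wells and 100% = median of positive control wells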
Conditions: NIH/3T3 viability, CellTiter-Glo ATP luminescence, 90 h; at 24.9 µM; active compounds read high

| SMILES | inhibition |
| --- | --- |
| COc1cccc(S(=O)(=O)N2C[C@@H](O)COC[C@@H]3O[C@H](CC(=O)Nc4ccccc4)CC[C@H]32)c1 | 26.4% |
| Cc1ccccc1S(=O)(=O)N1CC[C@H]2[C@H](CO)Nc3ccc(-c4cccc(F)c4)cc3[C@H]21 | 105% (active) |
| COc1ccc(S(=O)(=O)Nc2ccc3c(c2)C(=O)N([C@@H](C)CO)C[C@H](C)[C@H](CN(C)Cc2ccc(C(F)(F)F)cc2)O3)cc1 | 35.2% (active) |
| O=S(=O)(c1ccccc1)N1CC[C@@H]2[C@@H](CO)Nc3ccc(-c4ccccc4F)cc3[C@@H]21 | 23.8% |
| COc1cccc(S(=O)(=O)N2CCCCN3[C@H](CO)[C@H](c4ccc(-c5ccncc5)cc4)[C@H]3C2)c1 | 36.2% (active) |
| C[C@H]1CN([C@@H](C)CO)S(=O)(=O)c2ccc(C#Cc3cccc(F)c3)cc2O[C@@H]1CN(C)S(=O)(=O)c1cn(C)cn1 | 77.2% (active) |
| COCC(=O)N1CC[C@@H]2[C@@H](CO)Nc3ccc(-c4cccc(C#N)c4)cc3[C@@H]21 | 5.66% |
| C[C@H](CO)N1C[C@H](C)[C@@H](CN(C)S(=O)(=O)c2ccccc2F)Oc2ncc(C#Cc3ccccc3F)cc2C1=O | 46.5% (active) |
| O=C(C[C@H]1CC[C@@H]2[C@H](COC[C@H](O)CN2Cc2ccc(Oc3ccccc3)cc2)O1)N1CCN(c2ccccc2)CC1 | 104% (active) |
| CNC[C@@H]1Oc2cc(C#CCC3CCCC3)ccc2S(=O)(=O)N([C@H](C)CO)C[C@H]1C | 105% (active) |
| C[C@H](CO)N1C[C@H](C)[C@H](CN(C)C(=O)Nc2ccc3c(c2)OCO3)Oc2ncc(C#Cc3cccc(F)c3)cc2C1=O | 103% (active) |
| C[C@H]1CCCCO[C@H](CN(C)Cc2ccccc2)[C@@H](C)CN([C@@H](C)CO)C(=O)c2cc(NC(=O)c3ccccc3)ccc2O1 | 40.7% (active) |
| O=C(CN1CCOCC1)N1CCCCN2[C@@H](CO)[C@H](c3ccc(/C=C/c4ccccc4)cc3)[C@@H]2C1 | 92.5% (active) |
| C[C@H]1CCCCO[C@@H](CN(C)S(=O)(=O)c2cccs2)[C@@H](C)CN([C@@H](C)CO)C(=O)c2cc(NS(=O)(=O)c3ccc(Cl)cc3)ccc2O1 | 11.8% |
| CCC(=O)N1CC[C@@H]2[C@@H](CO)N(C)c3ccc(-c4ccc(F)cc4)cc3[C@@H]21 | 12.2% |
| O=C(Nc1ccc2c(c1)[C@@H]1C[C@H](CC(=O)N3CCOCC3)O[C@@H](CO)[C@@H]1O2)c1ccc2c(c1)OCO2 | 4.7% |
| C[C@@H]1CCCCO[C@@H](CN(C)S(=O)(=O)c2ccc(Cl)cc2)[C@H](C)CN([C@@H](C)CO)C(=O)c2cc(NC(=O)Cc3ccccc3)ccc2O1 | 12.4% |
| CCCN(C)C[C@H]1Oc2cc(C#CC3CCCC3)ccc2S(=O)(=O)N([C@H](C)CO)C[C@@H]1C | 105% (active) |
| C[C@H]1CN([C@@H](C)CO)C(=O)Cc2cc(NC(=O)Cc3cn(C)c4ccccc34)ccc2O[C@@H]1CN(C)Cc1ccccc1 | 18.1% |
| C[C@H](CO)N1C[C@H](C)[C@H](CN(C)S(=O)(=O)c2cccc(F)c2)Oc2ncc(/C=C/c3ccccc3)cc2C1=O | 76% (active) |

| SMILES | inhibition |
| --- | --- |
| C[C@@H]1CN([C@H](C)CO)S(=O)(=O)c2ccc(C#CCC3CCCC3)cc2O[C@H]1CN(C)C(=O)CC1CC1 | 103% (active) |
| C[C@@H]1CN([C@@H](C)CO)S(=O)(=O)c2ccc(C#Cc3ccccc3)cc2O[C@@H]1CN(C)C(=O)Nc1ccccc1 | 49.1% (active) |
| CO[C@H](CN(C)S(=O)(=O)c1ccc(Cl)cc1)[C@@H](C)CN(Cc1ccccc1Cl)[C@H](C)CO | 74% (active) |
| CCS(=O)(=O)N1CCCCN2[C@@H](CO)[C@@H](c3ccc(-c4ccccc4)cc3)[C@@H]2C1 | 49.5% (active) |
| C[C@H](CO)N1C[C@H](C)[C@@H](CN(C)Cc2ccc(-c3ccccc3)cc2)Oc2ccc(NC(=O)CCC(F)(F)F)cc2CC1=O | 105% (active) |
| COCC(=O)N1[C@H](CO)[C@@H](c2ccc(C#Cc3ccccc3F)cc2)[C@@H]1C#N | 19.1% |
| C[C@@H]1CN([C@H](C)CO)C(=O)c2cc(/C=C/c3ccccc3)cnc2O[C@@H]1CN(C)Cc1ccncc1 | 26.2% (active) |
| C[C@@H]1CN([C@@H](C)CO)C(=O)c2cc(C#CC3CCCCC3)cnc2O[C@H]1CN(C)S(=O)(=O)c1ccccc1 | 106% (active) |
| Cc1ccccc1-c1ccc([C@H]2[C@H]3CN(S(=O)(=O)c4ccc(F)cc4)CCCCN3[C@H]2CO)cc1 | 103% (active) |
| Cc1cccc(-c2ccc([C@H]3[C@@H](CO)N4CCCCN(Cc5cncnc5)C[C@H]34)cc2)c1 | 102% (active) |
| CN1c2ccc(-c3ccccc3)cc2[C@H]2[C@H](CCN2C(=O)Cc2ccccn2)[C@H]1CO | 9.27% |
| C[C@H](CO)N1C[C@H](C)[C@@H](CN(C)Cc2ccc(C(F)(F)F)cc2)OCCCC[C@H](C)Oc2ccc(NC(=O)C3CCCCC3)cc2C1=O | 22.4% |
| C[C@@H]1CN([C@H](C)CO)C(=O)Cc2cc(NC(=O)Cc3ccccc3)ccc2O[C@H]1CN(C)Cc1ccc(Oc2ccccc2)cc1 | 83.1% (active) |
| Cc1ccc(S(=O)(=O)N2C[C@@H](O)COC[C@@H]3O[C@H](CC(=O)NCc4ccc(Cl)c(Cl)c4)CC[C@H]32)cc1 | 8.83% |
| COc1ccccc1-c1ccc2c(c1)O[C@@H](CN(C)C)[C@H](C)CN([C@H](C)CO)S2(=O)=O | 19.5% |
| Cc1noc(C)c1S(=O)(=O)Nc1ccc2c(c1)C(=O)N([C@@H](C)CO)C[C@H](C)[C@@H](CN(C)C(=O)Nc1cccc3ccccc13)OCCCC[C@H](C)O2 | 13.2% |
| Cc1cc(C(=O)Nc2cccc3c2O[C@@H](CN(C)Cc2ccc(C(=O)Nc4ccccc4N)cc2)[C@H](C)CN([C@@H](C)CO)C3=O)n(C)n1 | 10.2% |
| CCCC#Cc1ccc2c(c1)O[C@@H](CN(C)C(=O)c1ccccc1F)[C@H](C)CN([C@H](C)CO)S2(=O)=O | 24.6% |
| O=C(c1ccncc1)N1CCCCN2[C@H](CO)[C@H](c3ccc(-c4ccccc4)cc3)[C@H]2C1 | 5.4% |

— PubChem BioAssay AID651744 (Broad Institute, 2012)
